Measurements: PubChem BioAssay
The source made the active and inactive calls.

Tests used:
[1] = small molecules captured by biotinylated probe aFSTL3 – biochemical, small-molecule microarray, fluorescence 635/667, stem cell growth factor project, primary screen (AID 1064); conditions: higher = more signal;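 also: measures binding of the biotinylated anti-FSTL3 antibody to printed compounds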
[2] = binders from COS7 lysate, DM2A8 probe, primary screen, torsin A project, cell lysate, small-molecule microarray, fluorescence 635/667 (AID 1065); conditions: higher = more signal, COS7 lysate expressing mutant human TOR1A
[3] = small molecules captured by biotinylated probe aFGF2 – biochemical, small-molecule microarray, fluorescence 635/667, stem cell growth factor project, primary screen (AID 1067); conditions: higher = more signal;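 also: measures binding of biotinylated aFGF2 protein to printed compounds on slides; z-score merges feature fluorescence and signal-to-noise across triplicate slides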
[4] = small molecules captured by biotinylated probe aFGF10 – biochemical, small-molecule microarray, fluorescence 635/667, stem cell growth factor project, primary screen (AID 1071); conditions: higher = more signal;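 also: score merges 667 nm spot intensity and signal to noise from triplicate slides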
[5] = molecular target: Neurogenic locus notch homolog protein 2 (Homo sapiens) (UniProt Q04721); test: small molecules binding Notch2 protein – biochemical, small-molecule microarray, 635 nm fluorescence, stem cell growth factors, primary screen (AID 1073); conditions: higher = more signal
[6] = molecular target: Pro-neuregulin-1, membrane-bound isoform (Homo sapiens) (UniProt Q02297); test: small molecules binding neuregulin-1 protein – biochemical, small-molecule microarray, fluorescence 635/667, psychiatric disease protein project, primary screen (AID 1075); conditions: NRG1 binding, 635 nm fluorescence, higher = more signal;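 also: score combines 667 nm spot fluorescence with signal to noise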
[7] = system: Neuregulin-1 EGF-like domain; test: small molecules binding NRG1 EGF domain – biochemical, small-molecule microarray, 635 nm fluorescence, primary screen (AID 1081); conditions: higher = more signal;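 also: binding of the protein to compounds printed on small-molecule microarray slides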
[8] = FRG1 expression reporter modulators in myotubes – cell-based, C2C12 myotubes, firefly/Renilla luciferase, luminescence, FRG1 inhibition for FSHD, primary screen (AID 1084); conditions: FRG1 promoter luciferase, higher = more signal, called active from +8 up or from −8 down
[9] = small molecules captured by biotinylated probe aFST – biochemical, small-molecule microarray, fluorescence 635/667, stem cell growth factor project, primary screen (AID 1086); conditions: higher = more signal;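 also: score merges 667 nm fluorescence with signal-to-noise of each printed compound spot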
[10] = binders of probe aHhip on microarray, primary screen, stem cell growth factor project, biochemical, small-molecule microarray, fluorescence 635/667 (AID 1087); conditions: higher = more signal;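 also: score merges spot fluorescence at 667nm with spot signal to noise ratio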
[11] = system: PRMT1 (protein arginine N-methyltransferase 1); test: small molecules binding arginine methyltransferase PRMT1 – biochemical, small-molecule microarray, 635 nm fluorescence, primary screen (AID 1088); conditions: higher = more signal;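 also: binding of Prmt1 protein to compounds spotted on small-molecule microarray slides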
[12] = growth effects on S. cerevisiae YJM789 – YJM789 clinical isolate, OD600, 24 h, basal, primary screen (AID 1089); conditions: higher = more signal, called active from +8 up or from −8 down;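 also: growth of clinical yeast isolate S. cerevisiae YJM 789 seeded 1000 cells per well; test concentration not given here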
[13] = S. pombe growth modifiers, basal conditions – strain 972, OD600, 24 h, no modulator, primary screen (AID 1090);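 also: basal condition with compound alone and no growth modifier present; test concentration not given here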; conditions: S. pombe 972 growth, higher = more signal, called active from +8 up or from −8 down
[14] = budding yeast growth modifiers under rapamycin – strain BY4716, OD600, 96 h, primary screen (AID 1091); also: test concentration not given here; conditions: S. cerevisiae BY4716 + rapamycin, higher = more signal, called active from +8 up or from −8 down
[15] = molecular target: Torsin-1A-interacting protein 2 (Homo sapiens) (UniProt Q8NFQ8); test: small molecules binding lysate-expressed LULL1 – cell lysate, human LULL1 lysate, 635/667 nm fluorescence, primary screen (AID 1092); conditions: small-molecule microarray, hLULL1 lysate binding, 635 nm fluorescence; higher = more signal;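 also: probe is lysate of COS7 cells overexpressing human LULL1; score merges per-feature 667 nm fluorescence with signal-to-noise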
[16] = optical density change of DRC41 E. coli – strain DRC41, OD650, 24 h, E. coli filamentation project, primary screen (AID 1093);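 also: MC1000 strain lacking acrAB efflux and sulA so SOS filamentation is blocked; test concentration not given here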; conditions: E. coli DRC41 growth, higher = more signal, called active from +8 up or from −8 down
[17] = probe aLefty2 binding to arrayed compounds – biochemical, biotinylated probe, 635/667 nm fluorescence, primary screen (AID 1094); conditions: small-molecule microarray, higher = more signal;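 also: score merges spot fluorescence near 667 nm with spot signal-to-noise ratio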
[18] = system: Noggin (protein binding on small-molecule microarray); test: small molecules binding Noggin protein – biochemical, 635/667 nm fluorescence, primary screen (AID 1095); conditions: 635 nm fluorescence, higher = more signal;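 also: score merges 667 nm feature fluorescence with signal to noise over triplicate slides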
[19] = molecular target: Neurogenic locus notch homolog protein 3 (Homo sapiens) (UniProt Q9UM47); test: small molecules binding NOTCH3 protein – biochemical, 635/667 nm fluorescence, primary screen (AID 1096); conditions: small-molecule microarray, 635 nm fluorescence, higher = more signal
[20] = probe aEGFR binding to arrayed compounds – biochemical, biotinylated probe, 635/667 nm fluorescence, primary screen (AID 1097); conditions: small-molecule microarray, higher = more signal;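 also: probe is a biotinylated anti-EGFR antibody binding compounds printed on slides; score combines fluorescence near 667 nm and signal to noise of each spot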

Sequence of Pro-neuregulin-1, membrane-bound isoform (Homo sapiens) (Q02297 whole entry, looked up, the tested form may be a part, canonical isoform): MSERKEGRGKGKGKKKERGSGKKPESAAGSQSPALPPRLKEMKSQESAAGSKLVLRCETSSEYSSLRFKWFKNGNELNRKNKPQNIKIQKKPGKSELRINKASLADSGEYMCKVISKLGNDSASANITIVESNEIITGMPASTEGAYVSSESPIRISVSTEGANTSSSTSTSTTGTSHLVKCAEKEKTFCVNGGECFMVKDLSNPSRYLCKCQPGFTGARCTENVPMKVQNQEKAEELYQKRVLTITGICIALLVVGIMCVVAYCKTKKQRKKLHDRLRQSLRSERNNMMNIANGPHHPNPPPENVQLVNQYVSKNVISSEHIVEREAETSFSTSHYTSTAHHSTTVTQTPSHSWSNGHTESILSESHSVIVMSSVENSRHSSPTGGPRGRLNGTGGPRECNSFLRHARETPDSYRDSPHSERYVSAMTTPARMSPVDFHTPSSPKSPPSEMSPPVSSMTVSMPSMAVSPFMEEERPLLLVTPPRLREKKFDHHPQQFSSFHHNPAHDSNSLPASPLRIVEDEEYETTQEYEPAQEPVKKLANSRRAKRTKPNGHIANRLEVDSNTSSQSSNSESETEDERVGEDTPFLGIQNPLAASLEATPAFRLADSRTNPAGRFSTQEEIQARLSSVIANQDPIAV
Sequence of Neurogenic locus notch homolog protein 3 (Homo sapiens) (Q9UM47 whole entry, looked up): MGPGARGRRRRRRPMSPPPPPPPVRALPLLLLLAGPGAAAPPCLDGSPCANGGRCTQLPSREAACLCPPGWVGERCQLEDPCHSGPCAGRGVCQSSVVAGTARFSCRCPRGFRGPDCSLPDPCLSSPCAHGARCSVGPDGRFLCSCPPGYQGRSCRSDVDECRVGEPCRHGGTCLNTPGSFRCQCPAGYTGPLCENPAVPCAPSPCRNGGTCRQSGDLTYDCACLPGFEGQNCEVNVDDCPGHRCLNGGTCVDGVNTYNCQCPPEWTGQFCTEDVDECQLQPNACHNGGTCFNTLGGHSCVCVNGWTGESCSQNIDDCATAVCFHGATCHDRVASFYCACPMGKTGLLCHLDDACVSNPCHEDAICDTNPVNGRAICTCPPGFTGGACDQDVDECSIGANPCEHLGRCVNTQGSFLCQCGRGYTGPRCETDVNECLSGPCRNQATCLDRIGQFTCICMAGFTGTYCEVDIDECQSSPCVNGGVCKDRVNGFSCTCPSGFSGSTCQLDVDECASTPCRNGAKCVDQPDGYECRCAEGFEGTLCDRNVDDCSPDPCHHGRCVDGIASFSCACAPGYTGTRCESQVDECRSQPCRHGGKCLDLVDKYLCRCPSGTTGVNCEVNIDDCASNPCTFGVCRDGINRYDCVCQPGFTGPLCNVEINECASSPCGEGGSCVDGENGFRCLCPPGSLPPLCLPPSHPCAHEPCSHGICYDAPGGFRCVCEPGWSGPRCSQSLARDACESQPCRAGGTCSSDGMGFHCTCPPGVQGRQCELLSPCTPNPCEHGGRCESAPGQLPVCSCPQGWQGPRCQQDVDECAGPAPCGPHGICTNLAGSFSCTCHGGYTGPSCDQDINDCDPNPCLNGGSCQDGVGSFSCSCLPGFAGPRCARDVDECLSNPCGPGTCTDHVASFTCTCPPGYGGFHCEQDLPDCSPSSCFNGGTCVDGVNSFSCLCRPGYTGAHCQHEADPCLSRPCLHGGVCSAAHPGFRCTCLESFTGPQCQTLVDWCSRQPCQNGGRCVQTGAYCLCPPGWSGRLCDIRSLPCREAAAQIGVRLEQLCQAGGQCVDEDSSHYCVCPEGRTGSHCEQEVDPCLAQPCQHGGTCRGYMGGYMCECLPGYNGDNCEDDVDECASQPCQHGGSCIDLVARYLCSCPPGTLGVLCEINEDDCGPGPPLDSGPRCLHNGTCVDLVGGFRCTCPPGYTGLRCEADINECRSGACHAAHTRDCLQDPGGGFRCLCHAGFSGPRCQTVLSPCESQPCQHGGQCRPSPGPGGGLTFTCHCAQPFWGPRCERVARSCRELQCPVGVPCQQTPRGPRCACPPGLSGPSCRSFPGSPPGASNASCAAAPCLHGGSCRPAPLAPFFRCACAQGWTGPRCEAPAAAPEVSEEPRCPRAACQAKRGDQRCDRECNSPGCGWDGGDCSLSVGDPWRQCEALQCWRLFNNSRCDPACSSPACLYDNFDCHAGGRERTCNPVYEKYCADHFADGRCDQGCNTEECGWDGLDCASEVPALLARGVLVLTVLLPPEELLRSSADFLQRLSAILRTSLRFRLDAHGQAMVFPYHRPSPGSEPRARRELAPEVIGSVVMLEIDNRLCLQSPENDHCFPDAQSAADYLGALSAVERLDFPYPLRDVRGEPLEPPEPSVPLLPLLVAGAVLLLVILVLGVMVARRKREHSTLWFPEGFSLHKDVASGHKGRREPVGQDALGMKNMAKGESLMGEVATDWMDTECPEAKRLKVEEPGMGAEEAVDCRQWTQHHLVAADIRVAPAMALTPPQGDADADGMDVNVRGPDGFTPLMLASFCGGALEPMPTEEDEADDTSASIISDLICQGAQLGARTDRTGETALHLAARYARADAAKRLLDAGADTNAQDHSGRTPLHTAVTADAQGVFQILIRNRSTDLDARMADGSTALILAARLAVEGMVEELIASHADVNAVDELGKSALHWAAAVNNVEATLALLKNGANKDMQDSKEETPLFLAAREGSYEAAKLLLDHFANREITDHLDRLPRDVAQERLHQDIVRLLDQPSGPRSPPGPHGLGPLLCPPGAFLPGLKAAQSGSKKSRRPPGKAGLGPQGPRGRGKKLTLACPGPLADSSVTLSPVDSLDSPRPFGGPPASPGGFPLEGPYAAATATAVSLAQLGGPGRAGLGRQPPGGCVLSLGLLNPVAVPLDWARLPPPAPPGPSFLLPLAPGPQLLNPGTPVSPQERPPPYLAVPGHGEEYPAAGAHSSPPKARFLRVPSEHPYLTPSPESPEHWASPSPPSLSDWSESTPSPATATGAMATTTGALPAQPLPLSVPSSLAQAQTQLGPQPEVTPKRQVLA
Sequence of Torsin-1A-interacting protein 2 (Homo sapiens) (Q8NFQ8 whole entry, looked up): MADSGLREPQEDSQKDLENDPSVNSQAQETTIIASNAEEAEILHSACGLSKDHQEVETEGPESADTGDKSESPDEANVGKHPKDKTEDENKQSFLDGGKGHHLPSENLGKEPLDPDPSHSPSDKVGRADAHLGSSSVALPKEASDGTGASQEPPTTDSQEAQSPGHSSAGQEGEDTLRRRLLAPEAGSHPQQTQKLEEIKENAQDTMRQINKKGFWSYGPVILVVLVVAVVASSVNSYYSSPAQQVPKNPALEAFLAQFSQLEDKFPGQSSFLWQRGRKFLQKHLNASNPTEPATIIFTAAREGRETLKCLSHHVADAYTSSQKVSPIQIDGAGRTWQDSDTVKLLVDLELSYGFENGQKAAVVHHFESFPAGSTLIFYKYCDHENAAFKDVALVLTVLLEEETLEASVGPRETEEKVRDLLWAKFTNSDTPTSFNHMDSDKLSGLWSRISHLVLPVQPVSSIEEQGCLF

Row | Structure (SMILES) | composite z-score [1] | composite z-score [2] | composite z-score [3] | composite z-score [4] | composite z-score [5] | composite z-score [6] | composite z-score [7] | z-score [8] | composite z-score [9] | composite z-score [10] | composite z-score [11] | z-score [12] | z-score [13] | z-score [14] | composite z-score [15] | z-score [16] | composite z-score [17] | composite z-score [18] | composite z-score [19] | composite z-score [20]
1 | C=C(COC)C(=O)CC[C@H](OC(=O)c1cccnc1)c1ccc(OCCO)cc1 | -0.21 | 0.43 | -0.133 | 1.2 | 0.144 | 0.865 | 1.29 | -0.742 (inactive) | 0.21 | -0.0618 | 1.52 | -0.191 (inactive) | -1.48 (inactive) | 0.535 (inactive) | 1.48 | 0.105 (inactive) | -0.155 | 1.22 | 0.78 | -0.113
2 | CO[C@H]1O[C@H](CO)[C@@H](OC(=O)Nc2ccc3c(c2)OCO3)[C@H](OC(=O)Nc2ccccc2-c2ccccc2)[C@H]1OC(=O)Nc1ccccc1-c1ccccc1 | 0.22 | 0.873 | 0.007 | 1.26 | 1.44 | 0.96 | 1.18 | 0.124 (inactive) | 0.189 | 0.0749 | 1.54 | 2.5 (inactive) | 2.11 (inactive) | 2.28 (inactive) | 3.35 | 0.566 (inactive) | 0.0164 | 0.546 | 0.624 | 0.29
3 | CC(=O)c1ccc(C(O)C2C=CC3C(=O)N(c4ccccc4)C(=O)C3N2Nc2ccc(C(C)C)cc2)cc1 (stereo not given) | 0.305 | -0.152 | -0.0226 | 0.897 | 1.37 | 1.55 | 1.09 | 0.59 (inactive) | 1.51 | -0.106 | 1.08 | 1.24 (inactive) | 1.55 (inactive) | -0.0304 (inactive) | 2.24 | -0.541 (inactive) | 0.136 | 0.101 | 1.07 | 0.187
4 | COCCOC(=O)N1C(=O)[C@@]2(c3cc(C#CCCO)ccc31)[C@H](C(N)=O)[C@H]1C(=O)O[C@H](c3ccccc3)[C@H](c3ccccc3)N1[C@@H]2c1ccccc1OCCO | -0.352 | 0.755 | -0.0579 | 0.658 | 1.11 | 1.43 | 1.19 | -0.96 (inactive) | 0.52 | 0.219 | 1.54 | 1.85 (inactive) | 1.17 (inactive) | 3.4 (inactive) | 2.15 | -0.497 (inactive) | 0.319 | 0.989 | 1.15 | 0.105
5 | COC(=O)[C@H](Cc1ccc(O)cc1)N[C@@H](/C=C/C1CC1)[C@H](O)Cc1ccccc1 | -0.262 | 0.396 | -0.187 | 0.154 | 0.023 | -0.721 | -0.776 | -0.269 (inactive) | -0.437 | -0.0994 | 0.308 | 0.687 (inactive) | -0.813 (inactive) | 0.0393 (inactive) | -0.243 | -0.732 (inactive) | -0.251 | -0.0001 | -0.0155 | -0.0828
6 | O=C1C=C(c2ccccc2)C(=O)C2=C1CC([C@H]1Oc3ccccc3S(=O)(=O)N3CCC[C@@H]13)=CC2 | -0.415 | -0.618 | -0.119 | -0.0024 | -0.103 | 0.0032 | -0.702 | -0.7 (inactive) | 1.49 | -0.0296 | 0.345 | -0.418 (inactive) | -3.32 (inactive) | 13.4 (active) | -0.101 | 0.542 (inactive) | -0.183 | -0.194 | 0.0989 | -0.135
7 | C=C(COC)/C(=C/C[C@H](OC(C)=O)c1ccccc1OCCO)c1cc(C(=O)OC)ccc1OC | -0.398 | 0.275 | -0.0948 | 1.05 | -0.738 | 0.727 | 1.28 | 0.181 (inactive) | 0.318 | -0.0003 | 1.48 | 0.909 (inactive) | -0.662 (inactive) | -0.16 (inactive) | 1.76 | 0.952 (inactive) | -0.0928 | 0.485 | 0.372 | -0.0815
8 | O=C(NCC(O)CO)C1N=C(c2ccc(OCCCO)cc2)N(c2ccccc2)O1 (stereo not given) | -0.279 | 0.657 | 0.0073 | 0.643 | 0.575 | -0.168 | 0.462 | 3.24 (inactive) | -0.282 | 0.136 | 1.55 | -0.375 (inactive) | -0.243 (inactive) | 0.13 (inactive) | 1.8 | 0.153 (inactive) | -0.196 | 1.19 | 0.882 | -0.0531
9 | COCCCNC(=O)[C@@]1(CCC(=O)OC(C)(C)C)COC(c2ccc(OCCCO)cc2)=N1 | -0.0885 | 0.355 | -0.0659 | 0.611 | 0.844 | 1.63 | 1.21 | -0.604 (inactive) | 0.579 | -0.12 | 1.59 | -0.649 (inactive) | 0.132 (inactive) | -2.07 (inactive) | 3.51 | 0.488 (inactive) | -0.0906 | 0.337 | 0.571 | -0.13
10 | CC(C)(C)N1CC=CC23O[C@@H]4C=CCCOC(=O)C4[C@H]2C(=O)N(CCCCCCO)[C@@H]3C1=O (stereo not given in full) | -0.0477 | -1.39 | -0.0628 | 0.0493 | -0.615 | 1.36 | 1.56 | 0.908 (inactive) | -0.0273 | -0.236 | 0.647 | -0.0623 (inactive) | -0.563 (inactive) | 0.352 (inactive) | 3.16 | -0.2 (inactive) | -0.171 | -0.679 | 0.123 | -0.238
11 | O=C(NC1CC1)[C@@H]1c2ccccc2C(=O)N(Cc2ccc(OC(F)(F)F)cc2)[C@H]1c1ccc(CO)cc1 | 0.0273 | 0.314 | -0.0418 | -0.0789 | 0.354 | 1.38 | 0.793 | -0.859 (inactive) | 0.0427 | -0.0994 | 0.696 | -0.112 (inactive) | -0.636 (inactive) | -1.51 (inactive) | 1.76 | 0.577 (inactive) | -0.0943 | 0.818 | 0.377 | -0.0679
12 | C=CCOC(=O)[C@@H]1[C@H]2C(=O)O[C@H](c3ccccc3)[C@H](c3ccccc3)N2[C@H](c2ccc(OCCOC(=O)[C@H]3C[C@H]4C(=O)N[C@@H](CCCCN(C)C)C(=O)N4[C@H]3c3ccc(O)cc3)cc2)[C@@]12C(=O)Nc1ccc(I)cc12 | -0.139 | 1.43 | -0.0583 | 0.454 | -0.0871 | 0.655 | 1.33 | 0.921 (inactive) | 0.166 | 0.0373 | 1.53 | 1.16 (inactive) | -2.52 (inactive) | 1.35 (inactive) | 2.68 | -1.27 (inactive) | -0.0686 | 1.93 | 1.1 | -0.0487
